# In the OligoGym collection:
# Target: ZNF32
# Experiment: pooled miR-30 sensor sort-seq; sequence = guide strand
# Details: shRNA
# Note: reference of the scale not given here.
row,Sequence,sensor-assay potency score (higher = more potent)
1,TTGAAGAACGCTACATTCTGGG,0.82
2,TTGAGGATCCTGTAGCCTCAGA,-1.2
3,TTGATGTGTAACAAGATTGCCT,0.254
4,TAGTGTCTTCGAATCTGGGGAT,-0.0716
5,TTAGACTACCTTTTTGCCGGAA,-0.355
6,TAACGTTAGACTACCTTTTTGC,-0.0672
7,ATATCTTCCATGACAGTCCAGC,-0.761
8,TGTAGTGTCTTCGAATCTGGGG,0.479
9,TATCCCAGCTTGAGGATCCTGT,-0.615
10,TGAATCTTCCTGTAGTGTCTTC,-0.275
11,TCTTCCATGACAGTCCAGCAGG,-1.26
12,TCTTCCTGTAGTGTCTTCGAAT,-1.44

# Target: ZNF343
# Experiment: as above
# Details: shRNA
row,Sequence,sensor-assay potency score (higher = more potent)
1,TTGAGGATGGACTTACTTCTAA,-0.709
2,TTTCGCTTTATGATTTTGGGTC,-0.0502
3,ATAGTCTCTACATTTTCCCCAT,-0.495
4,TACATGTTGACTGAGGAACTGC,-0.356
5,TAGAAGGCAAGCCTTTCGCTTT,-0.611
6,TTGACTTGTCACAAAAGCCTCG,-0.0132
7,TATCATTAGAAGGCAAGCCTTT,-0.78
8,TTGATGAGATCTGAGTTCTGGC,0.144
9,TTTGACTTATGACTAAAGCCTC,-0.874
10,TTGACTTCTGGCTAAAACCTCG,-0.583
11,TTGACTTATGACTAAAGCCTCG,-0.75
12,TTTGATGAGATCTGAGTTCTGG,0.519

# Target: ZNF383
# Experiment: as above
# Details: shRNA
row,Sequence,sensor-assay potency score (higher = more potent)
1,TAAATTGTGAGTTCTGACTAAA,-0.929
2,TTGAATAAATTGTGAGTTCTGA,-0.124
3,TTGAACAAGCTTTGAGCTCTGG,0.42
4,TTGAGCAATAACTAAAGGCCTT,-0.458
5,TCTCTGATGTTGAACAAGCTTT,-0.743
6,TAACTTGGTTTCACACATCGAT,0.203
7,TAAGATTTGAGCAATAACTAAA,-1.31
8,TTCTTTAGAGATAATAACTTGG,-0.196
9,TAACATGTGAACCACAACTAAA,-1.41
10,TATATTCCAAAACATCTCCAAA,-1.29
11,TTCTATTTCATAAACTTCCTTC,-0.0685

# Target: ZNF384
# Experiment: as above
# Details: shRNA
row,Sequence,sensor-assay potency score (higher = more potent)
1,TTGAGCTTGAGCCTGGGCCTGG,-0.952
2,TTTATCTTTGTTGTGTTGCCGT,0.173
3,ATCTTGTTGATGAACATTGTGT,-0.823
4,ATAAGGGTCATTCATCTCGGGC,-1.42
5,ATTTGTATGGTCTATCACCAGT,-0.958
